# High-throughput results: PubChem, several laboratories
# Autofluor counter = counter-screen for toxin protease inhibitors: compound fluorescence | compound autofluorescence counterscreen, microsphere flow cytometry; stronger effect = higher value | fluorescence intensity (concentration not given with the values) | 3.1% of 360,000 active | AID 624483; in the data active means fluorescence intensity above about 16000; inconclusive means no clear call, values can overlap the other calls
# BoNT A protease = BoNT/A light chain protease inhibitors, primary screen, biochemical, flow cytometry, MLPCN library; multiplex microsphere protease substrate cleavage; Botulinum neurotoxin type A light chain protease (Clostridium botulinum A str. ATCC 3502); 0.17% of 360,000 active; inhibition, % at 10 µM; further: plate controls were buffer without enzyme for full effect and enzyme alone for no effect
# BoNT F protease = BoNT/F light chain protease inhibitors, primary screen, biochemical, flow cytometry, MLPCN library | Multiplex microsphere protease cleavage assay | inhibition, % at 10 µM | Botulinum neurotoxin type F light chain protease (Clostridium botulinum) | 0.22% of 360,000 active; in the data active means inhibition above about 35%, passing the limit was not always enough; inconclusive means no clear call, values can overlap the other calls; further: plate controls were buffer without enzyme for full effect and enzyme alone for no effect
# GDH-TPI inh = GDH-TPI coupling enzyme inhibitors, primary screen, artefact control for M. tuberculosis FBA inhibitor project, biochemical, absorbance, full deck | GDH-TPI coupled enzyme counterscreen, NADH absorbance | inhibition, % at 4.8 µM | 1.2% of 360,000 active | AID 588335, 2011; in the data active means inhibition above about 30%;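 further: 0% = DMSO wells and 100% = wells lacking the enzyme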
# Mtb FBA inh = Mtb FBA enzyme inhibitors, primary screen, biochemical, fluorescence, strain H37Rv | 2.3% of 360,000 active | Fructose-bisphosphate aldolase (Mycobacterium tuberculosis (strain ATCC 25618 / H37Rv)), … | AID 588726, 2011 | inhibition, % at 1 µM | purified M. tuberculosis FBA, fluorescence read-out; in the data active means inhibition above about 27%;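 further: 0% = vehicle and 100% = reference inhibitor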
# Anthrax LF prot = Bacillus anthracis LF protease inhibitors, primary screen, biochemical, multiplex microsphere, MLPCN library. Lethal factor (Bacillus anthracis), P15917. multiplex microsphere protease cleavage assay. inhibition, % at 10 µM. 0.12% of 360,000 active. AID 588501, 2011; further: plate controls were buffer without enzyme for full effect and enzyme alone for no effect
# Target sequence (P15917 whole entry, looked up): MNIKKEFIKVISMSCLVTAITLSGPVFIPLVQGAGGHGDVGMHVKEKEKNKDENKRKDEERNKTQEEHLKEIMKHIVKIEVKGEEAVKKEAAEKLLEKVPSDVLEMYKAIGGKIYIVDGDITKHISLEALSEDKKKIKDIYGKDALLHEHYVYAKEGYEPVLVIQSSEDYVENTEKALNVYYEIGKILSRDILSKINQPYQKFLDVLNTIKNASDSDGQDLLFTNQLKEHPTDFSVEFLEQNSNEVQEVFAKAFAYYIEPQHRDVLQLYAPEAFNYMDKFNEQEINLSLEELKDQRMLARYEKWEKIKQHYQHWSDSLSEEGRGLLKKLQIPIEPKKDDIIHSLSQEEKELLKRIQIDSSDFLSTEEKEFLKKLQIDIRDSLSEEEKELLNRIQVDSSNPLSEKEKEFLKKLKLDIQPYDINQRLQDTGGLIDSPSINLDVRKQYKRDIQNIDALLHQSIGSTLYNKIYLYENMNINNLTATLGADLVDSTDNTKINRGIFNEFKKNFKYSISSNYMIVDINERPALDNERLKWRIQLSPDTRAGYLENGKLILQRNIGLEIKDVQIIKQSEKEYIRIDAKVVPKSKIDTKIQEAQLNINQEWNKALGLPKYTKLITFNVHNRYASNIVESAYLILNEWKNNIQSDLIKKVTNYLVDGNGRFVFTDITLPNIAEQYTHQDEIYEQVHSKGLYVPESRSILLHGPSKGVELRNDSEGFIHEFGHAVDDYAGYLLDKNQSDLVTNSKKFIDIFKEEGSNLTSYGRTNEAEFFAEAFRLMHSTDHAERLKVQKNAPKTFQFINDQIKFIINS
# The depositor's hits bear a star; ? = inconclusive; . = no result given; + = active, no number. Rows were chosen to be rich in hits. Some 6.7% of all compounds tested hit in one or more screens of this group. Unless noted, no stated cut-off is given here; in the data, active means inhibition above about 30%; inconclusive means no clear call, values can overlap the other calls; inactive means below that.
SMILES,Autofluor counter,BoNT A protease,BoNT F protease,GDH-TPI inh,Mtb FBA inh,Anthrax LF prot
CCOc1cc(/C=N/NC(=O)CSc2cccc3cccnc23)ccc1O,2574,0,-1,24,8,-2
CC(=O)Nc1nonc1NC(=O)CSc1ncn[nH]1,21267*,-5,-5,-11,5,-3
CCC(=O)c1ccc(N2CCN(C(=O)c3ccccc3F)CC2)c(F)c1,4831,0,-6,-4,2,5
O=c1c2c([nH]c3ccccc13)CCCCCC2,22192*,?,-3,16,0,-6
CCN1CCN(C(c2cc3cccc(C)c3[nH]c2=O)c2nnnn2Cc2ccccc2)CC1 (stereo not drawn),4541,0,-7,28,0,1
COc1c(C)cc(Br)cc1C(=O)Nc1cccc(-c2nc3ncccc3o2)c1,4428,0,-10,22,3,-1
COc1ccc(-n2nc(C(=O)NCC(=O)N3CCCC(C)C3)c3ccccc3c2=O)cc1 (stereo not drawn),3334,-2,-4,3,0,18
Nc1c(S(=O)(=O)c2ccccc2)c2nc3ccccc3nc2n1C1CC1,3301,0,-6,3,18,-10
COc1cc(/C=N/O)ccc1OCc1ccccc1Cl,3000,0,-2,0,-2,-1
CCOc1ccc(/C=N/NC(=O)c2ccc(Cn3cc([N+](=O)[O-])cn3)o2)cc1,2909,1,-1,42*,-5,1
N#C/C(=C\c1ccccn1)c1nc2ccccc2s1,3710,2,1,2,-1,2
Cc1cc(N2CCN(S(=O)(=O)c3ccc4c(c3)OCCO4)CC2)n2ncnc2n1,23595*,-1,0,-5,-1,-1
CN(C)c1ccc(-c2noc(C3CCN(S(=O)(=O)c4ccc(C(=O)O)cc4)CC3)n2)cc1,22586*,?,4,18,-2,-4
COc1ccc(NC(=O)c2cc(-c3ccc(C)cc3)on2)cc1OC,3021,1,?,5,-1,-16
Cn1c(C(=O)N2COCC2(C)C)cc2c(=O)n3ccccc3nc21,?,0,-16,-4,+,-3
CCCCCc1cc(O)c2c(C)cc(=O)oc2c1,23187*,-3,-7,22,3,-1
CN1CCN(C(=O)c2ccccc2NC(=O)Cc2ccccc2)CC1,4696,-1,-16,0,-3,1
Cc1cc(C)nc(SCC(=O)NC2=NN=C(c3ccc(Br)cc3)CS2)n1,24625*,?,-7,10,3,-3
CCN1CCN(C(=O)C(=O)c2cn(CC(=O)N3CCCCCC3)c3ccccc23)CC1,7481,4,5,1,4,10
CCOc1ccc(S(=O)(=O)N2CCC(C(=O)NCc3cccnc3)CC2)cc1,4930,-1,-6,1,-1,2
O=C(C1CCCCN1S(=O)(=O)c1ccccc1)N1CCCCC1 (stereo not drawn),11082,-1,-8,13,3,-3
CC(=O)c1cnc(N2CCCCC2)nc1C,21581*,2,4,1,2,0
CSc1ccccc1NC(=O)Nc1ccc(Cl)cc1,20588*,9,8,0,0,-10
COc1ccc(CCNC(=O)CSc2ncn[nH]2)cc1,19819*,6,5,-2,2,-9
O=C(Nc1ccc(-c2n[nH]c(=S)o2)cc1)c1ccccc1Br,4091,-1,?,11,7,10
SMILES,Autofluor counter,BoNT A protease,BoNT F protease,GDH-TPI inh,Mtb FBA inh,Anthrax LF prot
COc1cccc(NC(=O)C(C#N)Cc2ccncc2)c1 (stereo not drawn),19544*,6,10,-2,-1,1
CC(=O)N1CCN(c2ccc(S(=O)(=O)N3CCCCC3)cn2)CC1,18018*,-4,-7,9,1,2
O=C(NCCCN1CCOCC1)C(Cl)(Cl)Cl,2551,0,-6,-5,2,-2
COc1ccc2cc(-c3cc(C(=O)O)c4ccccc4n3)ccc2c1,4555,0,-16,36*,13,1
CN(c1ccc(C(=O)NCc2ccc3c(c2)OCO3)cc1)S(C)(=O)=O,22044*,3,3,-2,7,0
CN(C)c1ccc(C2/C(=C(/O)c3ccc(Br)cc3)C(=O)C(=O)N2C)cc1 (stereo not drawn),3848,0,-3,10,-1,8
Cc1ccccc1-c1n[nH]c(=S)n1/N=C/C=C/c1ccco1,3690,-1,?,43*,-1,2
COc1ccc2c(c1)c1nc3ccccc3nc1n2CCn1c(=O)oc2ccccc21,16506*,1,1,17,0,0
O=C(c1ccc2c(c1)OCCCO2)c1cccs1,22559*,?,-4,10,-2,-1
CNC(=O)/C(C#N)=C/c1ccc(OCCOc2ccccc2)cc1,3757,-5,10,40*,0,-8
CCOc1ccc(CCNC(=O)CCc2nnc3ccc(N4CCOCC4)nn23)cc1OCC,4152,0,-3,12,3,-6
CCOC(=O)c1ccc(NC(=O)N2CCCCCC2)cc1,6096,0,1,-4,2,0
CS(=O)(=O)c1ccc2nc(NC(=O)c3ccc(NS(=O)(=O)c4cccc([N+](=O)[O-])c4)cc3)sc2c1,5043,0,-5,89*,0,4
C=CCn1c(Cc2ccc(OCC)cc2)nnc1SCC(N)=O,9473,0,3,2,5,-2
CC(C)Cc1ccc(C(C)C(=O)N2CCOCC2)cc1 (stereo not drawn),22712*,?,3,1,-1,0
COc1ccc(CNc2oc(-c3cccc4ccccc34)nc2P(=O)(OC)OC)cc1,4318,-2,-7,7,+,-4
CCCCc1cc(=O)oc2cc(C)cc(OCC(=O)N3CCC(C(=O)O)CC3)c12,4275,-1,-18,18,124*,2
CSc1ccc(NC(=O)CC(C)=O)cc1,22536*,0,2,7,2,-2
CCn1c2ccc(C)cc2c2nnc(SCCN3CCOCC3)nc21,3460,0,-5,27,-3,-6
CCC(=O)Nc1nnc(SCC(=O)N2c3ccccc3CC2C)s1 (stereo not drawn),8963,1,5,11,-1,0
COc1ccc(C(CCNCc2ccc(F)cc2)c2ccc(F)cc2)cc1 (stereo not drawn),1914,0,-14,2,1,-4
COc1ccc(-c2nc(C#N)c(NCCCN(C)C)o2)cc1OC,9338,1,1,12,+,-4
